In PubChem BioAssay (NCI):
The panel holds about 79,000 compounds, 15% with a hit somewhere; the sample as a whole holds those more often. Cut-off read from the data, not from the text of the source: active = growth inhibition above about 70%; inactive = the rest.

How the values were obtained:
[1] = NCI Yeast Anticancer Drug Screen. Data for the rad50 strain (AID 155);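 note: 0% = growth of vehicle-only cultures of the same strain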; details: S. cerevisiae rad50 strain growth inhibition; at 50.0 µM; hits give high values
Summary of the method: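 Compounds were tested on a yeast strain with an engineered DNA damage repair alteration; the reported value is growth inhibition normalised to vehicle treatment.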

[2] = NCI Yeast Anticancer Drug Screen. Data for the mec2-1 strain (AID 157); details: S. cerevisiae mec2-1 strain, at 50.0 µM, hits give high values
Summary of the method: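 Yeast mec2-1 mutant treated with compound. Readout: growth inhibition vs vehicle controls.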

[3] = NCI Yeast Anticancer Drug Screen. Data for the sgs1 mgt1 strain (AID 161);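 note: 0% = growth of cultures given vehicle only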; details: S. cerevisiae sgs1 mgt1 strain, at 50.0 µM, hits give high values
Summary of the method: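 Test agents were incubated with a DNA-repair-mutant yeast strain. Growth was then read and compared against vehicle-treated controls.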

[4] = NCI Yeast Anticancer Drug Screen. Data for the cln2 rad14 strain (AID 165);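 note: 0% = growth equal to vehicle treated cultures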; details: S. cerevisiae cln2 rad14 strain, at 50.0 µM, hits give high values
Summary of the method: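 cln2 rad14 yeast strain; compound exposure; growth inhibition read vs vehicle controls.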

[5] = NCI Yeast Anticancer Drug Screen. Data for the bub3 strain (AID 167); details: S. cerevisiae bub3 mutant strain, at 50.0 µM, hits give high values
Summary of the method: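 Growth of a checkpoint-deficient yeast mutant is measured after compound exposure. Values represent inhibition relative to vehicle.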

[6] = NCI Yeast Anticancer Drug Screen. Data for the mlh1 rad18 strain (AID 175); details: S. cerevisiae mlh1 rad18 strain growth inhibition; at 50.0 µM; hits give high values
Summary of the method: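 Yeast w/ defined DNA-repair lesions; compound exposure; growth vs vehicle controls → % inhibition.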

Measured: growth inhibition

N#Cc1cc([N+](=O)[O-])ccc1NC(=O)C(=O)C(C(=O)c1ccc2ccccc2c1)C1OCc2ccccc21 (stereo not given)
inactive: [1] 11.1% | [2] -6.4% | [3] -2.85% | [4] 36.1% | [5] -8.5% | [6] -9.95%

O=[N+]([O-])c1ccc(S(=O)(=O)Nc2c([N+](=O)[O-])cc([N+](=O)[O-])c3ccccc23)cc1
inactive: [1] 36.6% | [2] -3.9% | [3] 21.4% | [4] 12.7% | [5] 2.7% | [6] 18.4%

N#Cc1cnn2ccn(C3OC(CO)C(O)C3O)c12 (stereo not given)
inactive: [1] -42.8% | [2] -14.2% | [3] -18.9% | [4] -22.6% | [5] -5.45% | [6] 14.9%

c1ccc(-c2sc(-c3ccccc3)c3c2C2CCC3C2)cc1
inactive: [1] -12.4% | [2] 6.05% | [3] 14% | [4] 29% | [5] 40.6% | [6] -0.05%

CCC(=O)c1nc(N)[nH]c1CC
inactive: [1] -36.7% | [2] -21.6% | [3] -12.1% | [4] -44.3% | [5] -3% | [6] -6.45%

CN(C)C(=O)NO
inactive: [1] -32% | [2] -26.1% | [3] -11.8% | [4] -19.8% | [5] -3.3% | [6] -28.4%

COc1ccccc1N1C(Cl)C(=O)C1c1c[nH]c2ccccc12 (stereo not given)
inactive: [1] 26.9% | [2] -40.3% | [3] -28.7% | [4] 4.4% | [5] -26.6% | [6] -34.9%

C[OH2+].[Cl][Cu+].[Cl][Cu+].[NH-]CCC([OH2+])CC[NH-]
inactive: [1] -9.1% | [2] -12.2% | [3] -14.4% | [4] -57.5% | [5] -2.8% | [6] 8.2%

COc1ccc(CCn2nnc3ccccc3c2=O)cc1OC
inactive: [1] -4.1% | [2] -33.1% | [3] -10.1% | [4] 16.6% | [5] -28.4% | [6] -11.5%

Cn1c(CC(O)c2nc3ccccc3n2C)nc2ccccc21 (stereo not given)
inactive: [1] -18.7% | [2] -18.6% | [3] -10.2% | [4] -8.75% | [5] -23.8% | [6] -33.5%

O=C(O)CSSCC(=O)O
inactive: [1] -0.15% | [2] -16.6% | [3] -18.8% | [4] 23.1% | [5] -10.2% | [6] -24.5%

S=C=Nc1ccc(CSc2nc3ccccc3[nH]2)cc1
inactive: [1] 0.8% | [2] -9.25% | [3] 12.8% | [4] 2.4% | [5] 9.4% | [6] -11.2%

COc1ccc(C2c3cc4c(cc3OC(O)(CO)C2C(=O)O)OCO4)c(OC)c1OC (stereo not given) (tested in a mixture with another compound)
inactive: [1] 0.2% | [2] -4% | [3] 6% | [4] -15.5% | [5] -18.3% | [6] 9.65%

CSc1nc2ncnc(NCc3ccc(Cl)cc3)c2[nH]1
inactive: [1] -11% | [2] -4.35% | [3] -4.1% | [4] -43.3% | [5] -7.45% | [6] -35.7%

C[CH2][Sn]([CH2]C)([O]C(=O)c1ccc(F)cc1)[O][Sn]([CH2]C)([CH2]C)[O]C(=O)c1ccc(F)cc1
inactive: [1] -7.3% | [2] -2.8% | [3] -16.4% | [4] 23.6% | [5] 12.6% | [6] -9.05%

Cn1ccnc1CCc1ccc(F)cc1F
inactive: [1] -37.2% | [2] -20.8% | [3] -2.75% | [4] -0.15% | [5] -2.2% | [6] -22.2%

CO[C@@H]1C2C3c4ccccc4C(c4ccccc43)C2[C@H](OC)[C@H]2OC(c3ccccc3)O[C@H]21 (stereo not given in full)
inactive: [1] -13.4% | [2] -14.9% | [3] 7.15% | [4] 10% | [5] 2.15% | [6] -2.65%

CN=NN(C)C(=O)NC
inactive: [1] -11.9% | [2] 0.7% | [3] 10.1% | [4] -13% | [5] -25% | [6] 30.4%

Cc1ccc(S(=O)(=O)N=Nc2c(O)[nH]c3c(Cl)cc(Cl)cc23)cc1
inactive: [1] -11.8% | [2] -18.8% | [3] 4.65% | [4] -1.2% | [5] -22.4% | [6] 23.2%

Nc1c(S(=O)(=O)O)cc(Nc2cccc(S(=O)(=O)/C=C/S(=O)(=O)O)c2)c2c1C(=O)c1ccccc1C2=O
inactive: [1] 8.4% | [2] -28.9% | [3] -1.2% | [4] -2.45% | [5] 0.85% | [6] -14.2%

CSc1nc2c(ncn2C2OCC(O)C(O)C2O)c(=O)n1C (stereo not given)
inactive: [1] 12% | [2] 7.7% | [3] -24.2% | [4] 29.6% | [5] -4.35% | [6] 15.6%

COc1ccc(OC)c(NC(=O)SC(C)C)c1
inactive: [1] -5.3% | [2] -21.8% | [3] -9.45% | [4] 0.15% | [5] 18.2% | [6] -3.65%

CC(C)n1cnc2c(=O)[nH]c(=O)[nH]c21
inactive: [1] -9.55% | [2] -4.55% | [3] 9.25% | [4] -39.8% | [5] -5.2% | [6] 2.9%

O=C(CCC(=O)Nc1ccccc1[N+](=O)[O-])CC(=O)c1ccc(Br)cc1
inactive: [1] 4.85% | [2] 7.75% | [3] -2.95% | [4] 9.3% | [5] -13.1% | [6] 6.15%

CCC1COS(=O)(=O)CS(=O)(=O)O1 (stereo not given)
inactive: [1] -27.6% | [2] -16.2% | [3] -3.35% | [4] -40.9% | [5] 11.8% | [6] 3.1%

N#CC(C#N)=CNc1cccc(Cl)c1
inactive: [1] 34% | [2] 9.8% | [3] 29.2% | [4] 9.45% | [5] -1.05% | [6] 18.5%

O=C1Cc2ccccc2CCc2ccccc21
inactive: [1] 13.2% | [2] -13.3% | [3] 6.5% | [4] 22.8% | [5] -13.8% | [6] 24%

Cc1cc(S(=O)(=O)Nc2n[nH]c(-c3ccc(Cl)cc3)n2)c(SSc2cc(Cl)c(C)cc2S(=O)(=O)Nc2n[nH]c(-c3ccc(Cl)cc3)n2)cc1Cl
inactive: [1] 34.5% | [2] 15.2% | [3] 27.8% | [4] 34.7% | [5] 30.6% | [6] 32.2%

CCCCNC(=O)CC(C)C(=O)O (stereo not given)
inactive: [1] 2.8% | [2] -1.35% | [3] -6.1% | [4] -20.8% | [5] -1.55% | [6] 6.1%

O=C(CCN1CCCC1)c1ccc2ccccc2c1
inactive: [1] 32.6% | [2] 49.3% | [3] 65.9% | [4] 43.6% | [5] 59.4% | [6] 21.6%

CC(=O)Oc1ccccc1C#CC(=O)O
inactive: [1] 17.3% | [2] 25.6% | [3] 34% | [4] -1.2% | [5] -0.7% | [6] 15.4%

COc1cc(CC2COC(=O)[C@@H]2Cc2ccc(O)c(OC)c2)ccc1O (stereo not given in full)
inactive: [1] -29.7% | [2] -18.9% | [3] -23.4% | [4] 1.25% | [5] 6.55% | [6] 3.1%

CC(C(=O)c1ccccc1)C(O)(C(F)(F)F)C(F)(F)F (stereo not given)
inactive: [1] -5.15% | [2] 2.6% | [3] 4.25% | [4] -24.4% | [5] -0.85% | [6] -9.05%

O=C1OC(Cl)C=C1c1ccccc1 (stereo not given)
inactive: [1] 5.2% | [2] -7.35% | [3] -4.35% | [4] -36.5% | [5] -23.5% | [6] 0.65%

COc1ccc(OC)c(-c2cc(C(=O)O)c3cc4ccccc4cc3n2)c1
inactive: [1] 5.85% | [2] 6.05% | [3] -32.8% | [4] -69% | [5] -52.8% | [6] 17.2%

CCOc1ccc(N2CCN(C(=O)Nc3ccccc3OC)CC2)cc1
inactive: [1] -4.1% | [2] -6.2% | [3] -1.8% | [4] -47.5% | [5] 21.1% | [6] -3.95%

O=C(O)CC(C(=O)O)=C1CCCCC1
inactive: [1] 11.8% | [2] 13.4% | [3] 0.5% | [4] 8.15% | [5] 8.75% | [6] -0.3%

C/C=C1\CN2CCc3c([nH]c4ccccc34)C2C=C1CCO (stereo not given)
inactive: [1] -19.1% | [2] -34.4% | [3] -26.4% | [4] -13.2% | [5] -41.1% | [6] -43.7%

CCOCCOCCOC(=O)CC(C)=O
inactive: [1] 3.45% | [2] 24.9% | [3] 5.5% | [4] -22.3% | [5] -11.8% | [6] -11.5%

Cc1ccc(S(=O)(=O)C(CCC(=O)c2ccccc2)(CCC(=O)c2ccccc2)[N+](=O)[O-])cc1
inactive: [1] -9.05% | [2] -9.45% | [3] -10% | [4] -26% | [5] -1.5% | [6] 0%
